Sampled rows, rich in hits. Any-hit rate of the full collection: about 2.5%.
Efflux pump mplx: antifungal efflux pump inhibition, Nile Red retention; S. cerevisiae Candida pump triplex; inhibition, % at 10 µM; 330,000 tested, 0.44% active;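 active = plate passing quality check with inhibition over a set limit, or well fluorescence over plate mean plus 4 SD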;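 note: Nile Red retained in pooled yeast measured as flow cytometry median fluorescence; higher means more Nile Red kept so more efflux inhibition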
AI-2 QS mod: modulates the Vibrio harveyi AI-2 quorum sensing system. 300,000 tested, 0.4% active. Vibrio harveyi JMH597 AI-2 luminescence/OD600 ratio, 9 h; hits give low values; strain lacks LuxN and CqsS sensors; 0 = neutral-control median. AID 2094. activity change, % at 7.5 µM; in the data active = activity change below about -75%, passing the limit was not always enough;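 note: luminescence divided by OD600 gain over 9 h not by final OD600 alone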
ATG4B inhibitor: inhibitors of human ATG4B cysteine protease. 340,000 tested, 0.51% active. Q9Y4P1. inhibition, % at 8.33 µM. ATG4B cleavage of LC3-PLA2, NBD-HPC fluorescence, 1 h; in the data active = inhibition above about 40%
Target sequence (Q9Y4P1 whole entry, looked up): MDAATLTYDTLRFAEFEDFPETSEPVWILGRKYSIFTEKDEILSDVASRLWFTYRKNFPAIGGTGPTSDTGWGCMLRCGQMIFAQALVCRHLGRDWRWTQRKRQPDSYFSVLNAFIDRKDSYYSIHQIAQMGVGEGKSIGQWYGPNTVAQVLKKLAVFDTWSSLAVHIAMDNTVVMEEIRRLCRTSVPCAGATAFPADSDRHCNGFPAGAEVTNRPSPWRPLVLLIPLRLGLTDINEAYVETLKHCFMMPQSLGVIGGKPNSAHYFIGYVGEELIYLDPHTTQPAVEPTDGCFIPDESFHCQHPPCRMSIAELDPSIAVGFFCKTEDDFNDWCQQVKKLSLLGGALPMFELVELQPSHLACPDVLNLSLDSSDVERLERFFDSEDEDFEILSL
V-ATPase pHluor: regulators of yeast V-ATPase proton transport; response, % at 10 µM; 350,000 tested, 0.37% active; AID 504577; S. cerevisiae, pHLuorin cytosolic pH fluorescence; in the data active = response mostly above about 7.3%, no sharp cut-off; inactive = mostly below about 5.4%; note: actives read high
Mot1-301 SUMO: blocks SUMOylation pathway, rescuing yeast Mot1-301 growth; 320,000 tested, 1% active; S. cerevisiae Mot1-301 growth rescue, ATP luminescence, 38.5C; percent above DMSO median, 100 means doubled; growth rescue, % at 18.8 µM; AID 2716;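 active = every valid replicate shows activation above 250% relative to neutral control wells; inactive = the rest, any valid replicate at or below 250%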
ATG4B confirm: ATG4B (human) inhibition, single-dose confirmed; shares compounds with ATG4B inhibitor; ATG4B protease fluorescent substrate cleavage assay; inhibition, % at 8.33 µM; 320 tested, 92% active; in the data active = inhibition above about 39%
PLA2 ctr: counter-screen for ATG4B inhibitors: human phospholipase A2; shares compounds with ATG4B inhibitor; purified PLA2, NBD-C6-HPC fluorescence, 45 min; 1,600 tested, 66% active; inhibition, % at 8.33 µM; in the data active = inhibition above about 50%
Large screens that a line does not name were inactive (follow-up assays come after a bar, where shown).

CC1CCN(c2ccc(NC(=O)C3CCCN3S(=O)(=O)c3ccc(F)cc3)cc2)CC1 (configuration not stated)	none (no result: AI-2 QS mod)
Cc1cnc(C(=O)OCC(=O)Nc2ccc3c(c2)OCCO3)cn1	none (no result: AI-2 QS mod)
Cc1cc(C)nc(NS(=O)(=O)c2ccc(NC(=O)CSc3ncn[nH]3)cc2)n1	none
CCOC(=O)C1=C(C)NC(C)=C(C(=O)OCC)C1C(=O)OCC(=O)N(C)Cc1ccccc1	none (no result: AI-2 QS mod)
COc1ccc(Cl)cc1-n1c(=S)sc2c(=O)[nH]c(SCC(=O)NCCC(C)C)nc21	ATG4B inhibitor 41.5 (no result: Efflux pump mplx, Mot1-301 SUMO) | ATG4B confirm 73.4 | PLA2 ctr inactive
Cc1ccc(Cn2c(SCC(=O)N3CC(=O)Nc4ccccc43)nc3ccccc3c2=O)cc1	none
O=C(NCCc1ccccn1)C1CCCN1S(=O)(=O)c1ccc(Cl)cc1 (configuration not stated)	none (no result: AI-2 QS mod)
N#CC1=C(SCC(N)=O)NC(=O)CC1c1cccc2ccccc12 (configuration not stated)	none (no result: Efflux pump mplx, AI-2 QS mod, Mot1-301 SUMO)
COC(=O)C1C2OC(C(Br)C2Br)C1C(=O)OC (configuration not stated)	none (no result: Efflux pump mplx, AI-2 QS mod, ATG4B inhibitor, Mot1-301 SUMO)
O=C(NCc1ccccc1Cl)c1cccc(NC(=O)c2ccccc2)c1	ATG4B inhibitor 48 | PLA2 ctr 53
Cc1nn(-c2ccccc2)c(Cl)c1/C=N/Nc1ccc(S(=O)(=O)Nc2ccccc2C(=O)O)cc1[N+](=O)[O-]	ATG4B inhibitor 67 | PLA2 ctr inactive
CC#CC(=O)N1CCC(CCc2ccccc2)(C(=O)OCC)CC1	ATG4B inhibitor 49 | PLA2 ctr inactive
COc1cc(Cl)c(C)cc1N1C(=O)CN(Cc2ccccc2)C1=S	ATG4B inhibitor 52 | PLA2 ctr 69
Fc1ccc(CNC(=S)NCc2ccccc2)cc1	ATG4B inhibitor 43 | ATG4B confirm 71 | PLA2 ctr inactive
O=C(Nc1ccccn1)c1ccc(S(=O)(=O)N2CCCCCC2)cc1	none
CCOC(=O)c1c(C)nc2c(c1-c1ccccc1)C(=O)c1ccccc1-2	ATG4B inhibitor 79.2 | PLA2 ctr 71.0
COc1ccc(OC)c(S(=O)(=O)N2CCC(C(=O)NCc3cccnc3)CC2)c1	none
C#CCOCCOCCOCCNc1nc(N2CCN(C(=O)CCCCCCCCCCNC(=O)[C@H](CCCCN)n3cc(C)nn3)CC2)nc(N2CCN(C(=O)CCCCCCCCCCNC(=O)[C@H](CCCN=C(N)N)n3cc(C[C@@H](C)CC)nn3)CC2)n1	ATG4B inhibitor 68.6 (no result: AI-2 QS mod, V-ATPase pHluor) | PLA2 ctr 70.0
Cc1ccc(NC(=S)NCc2ccccc2)cc1S(=O)(=O)N1CCCCC1	ATG4B inhibitor 57 (no result: Mot1-301 SUMO) | PLA2 ctr 75
Cc1ccc(-n2c(SCC(=O)NNC(=S)Nc3ccccc3)nc3ccccc3c2=O)cc1	ATG4B inhibitor 78.4 | PLA2 ctr 82.0
CCN(Cc1cnn(C)c1)C(=O)c1ccc2nc(Cc3cccc(Cl)c3)oc2c1	none
Cc1cccc(N2C(=O)CN(Cc3ccccc3)C2=S)c1	ATG4B inhibitor 49 | PLA2 ctr 63
O=C(N/N=C/c1ccc(-c2ccc(S(=O)(=O)Nc3ncccn3)cc2)o1)c1cc2ccccc2cc1O	ATG4B inhibitor 75 | ATG4B confirm inactive | PLA2 ctr inactive
COC(=O)Cn1c(=NC(=O)c2ccc(S(=O)(=O)N3CCOCC3)cc2)sc2cc(S(N)(=O)=O)ccc21	none
Cc1cc([N+](=O)[O-])nn1CCCC(=O)Nc1cc(Oc2ccccc2)cc([N+](=O)[O-])c1	ATG4B inhibitor 54.5 | PLA2 ctr 58.1
CCOC(=O)CN(C)C(=O)C1CCCN1C(=O)OC(C)(C)C (configuration not stated)	none
COc1ccccc1CCC(=O)OCC(=O)Nc1ccc(C(N)=O)cc1	none
